PfHsp90 yeast 2: growth inhibition of yeast expressing Plasmodium Hsp90 | AID 504621 | S. cerevisiae expressing PfHsp90, BacTiter-Glo ATP, 48 h; yeast lacking PDR1 and PDR3 efflux regulators | inhibition, % at 9.4 µM | hit rate 0.32% among 310,000;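 active means every replicate shows inhibition above about 80%, whatever the replicate mean, limit read from the data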;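 further: 0% = DMSO neutral controls and 100% = 20 µM radicicol positive controls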
TIM10 inh: TIM10 yeast growth inhibition. S. cerevisiae TIM10 strain growth, BacTiter-Glo luminescence, 24 h. inhibition, % at 10 µM. hit rate 1.4% among 330,000;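 active means inhibition of 40% or more at the single tested concentration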;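 further: wild-type TIM10 isogenic control strain grown at permissive 25 °C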
tim10-1 inh: growth inhibitors of tim10-1 mutant yeast. S. cerevisiae tim10-1 ts strain growth, BacTiter-Glo, 24 h. inhibition, % at 20 µM. hit rate 2.2% among 330,000;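 active means inhibition of at least 40%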;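 further: mutant grown at 25 °C; 0% = DMSO wells with yeast and 100% = wells holding no yeast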
B2AR ag: activates human beta-2 adrenergic receptor causing internalization; hit rate 0.43% among 340,000; P07550; response, % (test concentration not listed); Am2.2-beta2AR cells, FAP receptor internalization, flow cytometry;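 active means response above a set limit, near 3 SD of response in nonfluorescent compounds, cut at about 42% in these data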
Target sequence (P07550 whole entry, looked up): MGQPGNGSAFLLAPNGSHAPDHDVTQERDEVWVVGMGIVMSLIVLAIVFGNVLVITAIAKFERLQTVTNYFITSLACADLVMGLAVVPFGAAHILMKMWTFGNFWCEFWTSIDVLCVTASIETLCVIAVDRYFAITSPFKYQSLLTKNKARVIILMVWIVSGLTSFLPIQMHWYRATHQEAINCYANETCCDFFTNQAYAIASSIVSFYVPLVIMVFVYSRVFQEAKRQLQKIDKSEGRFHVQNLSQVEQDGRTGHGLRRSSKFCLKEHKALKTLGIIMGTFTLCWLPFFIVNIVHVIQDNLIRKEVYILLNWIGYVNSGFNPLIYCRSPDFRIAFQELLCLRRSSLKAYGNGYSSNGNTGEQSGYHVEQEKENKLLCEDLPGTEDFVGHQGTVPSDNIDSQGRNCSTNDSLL
tim23-1 inh: growth inhibitors of tim23-1 mutant yeast; S. cerevisiae tim23-1 growth, BacTiter-Glo luminescence, 24 h; inhibition, % at 20 µM; hit rate 1.3% among 330,000;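 active means growth inhibition of the mutant yeast at or above 50%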;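 further: temperature-sensitive mutant grown at 25 °C; plate controls were DMSO-treated mutant yeast for no effect and medium wells lacking yeast for full effect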
tim10-1 conf: tim10-1 yeast growth inhibition, confirmed | shares compounds with tim10-1 inh | S. cerevisiae tim10-1 ts strain growth, BacTiter-Glo, 24 h | inhibition, % at 20 µM | hit rate 56% among 7,400 | AID 463213;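 active means inhibition of yeast growth at or above a set limit in either of two repeat tests at 20 µM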;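 further: tim10-1 mutant grown at permissive 25 °C to find synthetic lethal compounds; 0% = DMSO yeast wells and 100% = medium wells without yeast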
The depositor's hits bear a star; x = no result shown. This is a sample that favours compounds with a hit; in the whole collection about 3.8% have one here.

SMILES	PfHsp90 yeast 2	TIM10 inh	tim10-1 inh	B2AR ag	tim23-1 inh	tim10-1 conf
CC(C)(C)c1ccc(-c2n[nH]c(=S)n2Cc2ccccc2)cc1	17.2	29.3	44.6*	0.3	36.7	38.0*
Cc1cc(C)c2cc(C#N)c(SCC(=O)NCc3ccco3)nc2c1	-10.6	10.2	22.3	11.1	15.8	x
CC(C)OCCCn1c(-c2ccc(Br)cc2)c[nH]c1=S	-11.5	38.7	42.8*	-1.4	-5.2	9.8
O=C(Nc1ccccn1)c1cccc(S(=O)(=O)N2CCCC2)c1	-9.4	-4.5	9.6	-6.2	6.1	x
CN(CC(=O)NC(=O)NC1CCCCC1)CC(=O)Nc1ccc(OC(F)(F)F)cc1	-3.4	0.5	5.4	11.9	27.6	x
C[C@@H]1CN(S(=O)C(C)(C)C)[C@@H](CCO)/C1=C\CCO (stereo partly specified)	-7.7	x	x	-2.0	x	x
CSc1ccc(S(=O)(=O)NCc2ccccc2)cc1	-5.3	6.8	45.8*	-9.1	41.5	31.4*
COc1ccc(-c2sc3cc4c(cc3c2C#CC2(N)CCCCC2)OCO4)cc1	-6.7	32.8	47.7*	25.5	46.5	43.9*
O=C(Nc1cccc(Cl)c1)Nc1cccc(Cl)c1	-9.8	7.2	1.2	-3.0	17.6	x
CCCCCCCCC(=O)O	x	11.8	45.5*	x	42.7	2.4
CCOC(=O)COc1ccc(/C=C/[N+](=O)[O-])c(OCC(=O)OCC)c1	0.6	22.5	42.1*	53.6*	41.4	49.5*
Cc1ccc(CNC(=O)c2ccccc2NC(=O)C2=CSCCO2)cc1	-24.0	18.0	40.0	4.2	23.6	17.9
CC(C)c1ccc(NC(=O)CCCN2C(=S)NC(C)(C)CC2C)cc1 (stereo unspecified)	x	14.6	43.5*	11.8	37.6	10.3
COc1ccc(C2(O)CC3CCC(C2)N3c2cc(C)nc(-c3ccccc3)n2)cc1 (stereo unspecified)	9.3	33.1	42.4*	-12.2	30.8	31.6*
CNc1ccc(Br)cc(C(=O)/C=C/c2cccc(OC)c2OC)c1=O	-0.4	20.4	41.7*	14.4	32.6	33.6*
Cc1ccc(S(=O)(=O)N2CCC[C@H]2C(=O)OC(C)C(=O)Nc2ncc(Cl)cc2Cl)cc1 (stereo partly specified)	3.3	14.1	40.8*	-1.1	6.4	21.8
COc1cc2c(cc1OC)CN(CCC(=O)c1ccc(Br)cc1)CC2	x	3.6	49.6*	3.9	21.1	32.6*
CC(C)(C)C1=CC(O)(c2ccccc2)C=C(C(C)(C)C)C1=O	-0.8	17.1	27.4	12.2	30.7	x
CCS(=O)(=O)N1Cc2ccccc2CC1C(=O)Nc1nc(C)cs1 (stereo unspecified)	-16.5	19.8	14.3	-1.8	6.9	x
CCOC(=O)c1c(N)c2cc([N+](=O)[O-])ccc2n1C	-2.7	-8.2	-5.5	1.2	-2.4	x
O=C(NNc1nc2ccccc2s1)c1ccccc1F	-6.4	38.3	47.2*	2.3	25.8	27.6
C#CCN1C=C(C(=O)OCC)C(C)N(Cc2ccccc2I)S1(=O)=O (stereo unspecified)	4.2	-37.1	0.4	-5.8	38.0	x
C=CCN1C(=O)c2ccc(C(=O)N3CCN(c4ccccc4OC)CC3)cc2C1=O	x	16.4	6.8	-5.1	-9.8	x
Cn1c(N)c(C(=O)COC(=O)Cc2cccc(C(F)(F)F)c2)c(=O)n(C)c1=O	10.9	7.9	12.3	-1.9	13.9	x
O=C(NNC(=O)c1ccc(O)c(Cl)c1)c1cccc(S(=O)(=O)N2CCOCC2)c1	8.5	-5.5	12.0	7.2	6.3	x
SMILES	PfHsp90 yeast 2	TIM10 inh	tim10-1 inh	B2AR ag	tim23-1 inh	tim10-1 conf
Cc1sc(N2CCN(S(=O)(=O)c3ccc4c(c3)NC(=O)CO4)CC2)nc1-c1ccccc1	-158.2	11.3	47.1*	-0.7	-0.9	-20.1
Cc1cccc2nc(-c3cccnc3)c(NCCC(C)C)n12	-61.1	23.1	45.6*	5.8	40.2	39.5*
CSc1nc2ncncc2[nH]1	18.2	x	x	-0.2	x	x
O=C(N/N=C/c1ccccn1)c1cccc([N+](=O)[O-])c1	6.2	12.0	9.7	5.3	-28.0	x
CCN(CC)C(=O)C1CCCN(C(=O)c2cc(COc3cccc(OC)c3)on2)C1 (stereo unspecified)	-2.1	17.4	25.5	0.1	12.9	x
CSc1oc(-c2ccco2)nc1S(=O)(=O)c1ccccc1	9.9	-8.1	11.9	-13.4	13.6	x
